In the library only some 12% were active in any assay of this set; here they are far more common.
G9a block: qHTS Assay for Inhibitors of Histone Lysine Methyltransferase G9a; Histone-lysine N-methyltransferase EHMT2 (Homo sapiens), Q96KQ7; Potency, µM (series often up to 102 µM), actives largely listed as inhibitors; 350,000 compounds, 8.8% hits; G9a H3K9 monomethylation, AlphaScreen, 2 h; AID 504332, 2011; further: nearly all actives have a fitted effect of over 75% in size
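Quantitative HTS format: methyltransferase activity on a biotin-tagged H3K9 peptide is measured by AlphaScreen, using a rabbit anti-monomethyl-H3K9 antibody with streptavidin donor and anti-IgG acceptor beads. Final levels are 20 nM enzyme, 500 nM peptide, 20 uM SAM; 2 h RT.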
HP1b chromo inh: HTS for Inhibitors of HP1-beta Chromodomain Interactions with Methylated Histone Tails; Chromobox protein homolog 1 (Homo sapiens), P83916; AlphaScreen HP1-beta / biotin-H3K9me3 peptide binding; Potency, µM (top dose mostly 114 µM), hits mostly inhibitors; 390,000 compounds, 0.56% hits; further: nearly all actives have a fitted effect of over 70% in size
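AlphaScreen: HP1-beta (50 nM) preformed 30 min with biotin-H3(1-18)K9me3 peptide (50 nM) in PBS pH 7.4, 0.01% Tween-20. Compound added for 30 min at RT, then streptavidin donor/nickel chelate acceptor beads (10 ug/mL) for 30 min.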
Sfp PPTase inh: qHTS Assay for Inhibitors of Bacillus subtilis Sfp phosphopantetheinyl transferase (PPTase); 4'-phosphopantetheinyl transferase ffp (Bacillus subtilis), Q9F4F7; Biochemical Sfp PPTase activity, qHTS; Potency, µM, hits mostly inhibitors; 310,000 compounds, 3.5% hits;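 further: the enzyme is Sfp with the accession as filed and its product quenches rhodamine fluorescence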
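Compounds were incubated with enzyme (final 15 nM) for 15 min at room temperature before substrate addition started the reaction. Fluorescence at 525 nm excitation, 598 nm emission was recorded immediately and after 30 minutes.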
BAZ2B inh: qHTS Assay for Inhibitors of BAZ2B; Potency, µM (top dose mostly 114 µM), actives largely listed as inhibitors; 360,000 compounds, 4.4% hits; Bromodomain adjacent to zinc finger domain protein 2B (Homo sapiens), Q9UIF8; AlphaScreen BAZ2B-H3K14Ac peptide displacement; further: nearly all actives have a fitted effect of over 60% in size
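AlphaScreen displacement: compounds (up to 110uM) incubated 30 min at room temperature with a preformed 50 nM BAZ2B/50 nM biotinylated H3K14Ac peptide complex in PBS pH 7.4 with Tween-20. Donor and acceptor beads at 10 ug/mL final added, 20 min light-protected before reading.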
JMJD2A Tudor: qHTS Assay for Inhibitors of JMJD2A-Tudor Domain. Lysine-specific demethylase 4A (Homo sapiens), O75164. AlphaScreen JMJD2A-Tudor / H3K4me3 peptide binding. Potency, µM (doses to about 114 µM), actives largely listed as inhibitors. 390,000 compounds, 4.4% hits. AID 504339, 2011; further: nearly all actives have a fitted effect of over 50% in size
L3MBTL1 inh: qHTS Assay for the Inhibitors of L3MBTL1; Potency, µM (titrated, usually from 57.1 µM), hits mostly inhibitors; Lethal(3)malignant brain tumor-like protein 1 (Homo sapiens), Q9Y468; AID 485360, 2010; 230,000 compounds, 0.66% hits; AlphaScreen L3MBTL1–H3K9me1 peptide binding; further: nearly all actives have a fitted effect of over 60% in size
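Read-out is AlphaScreen signal from streptavidin donor and nickel chelate acceptor beads (10 ug/mL final each) bridging L3MBTL1 (50 nM) and biotinylated K9-monomethylated H3(1-15) peptide (75 nM), after 30 min compound exposure at room temperature.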
Hits are given with their value; 0 = inactive; ? = inconclusive; - = no result shown; ! = not confirmed by another sample; [ ] = remark or other dose. The call rests on the fitted dose curve; in most records, active means well fitted curve in the direction sought with a large enough effect; inconclusive means small, poorly fitted or top-dose-only effect, or another doubt; inactive means no such curve, though single readings can be large; an effect the other way counts as inactive or inconclusive.

SMILES	G9a block	HP1b chromo inh	Sfp PPTase inh	BAZ2B inh	JMJD2A Tudor	L3MBTL1 inh
O=C(O)C1(O)CC(O)C(O)C(O)C1 (stereo unspecified)	-	-	0	-	-	-
Cc1ccc(C2=CC(c3ccccc3)n3ncnc3N2)cc1 (stereo unspecified)	-	0	-	-	0	-
Cc1cc(C)c(C)c(OCCCN(C)C)c1	?	?	0	0	20µM	0
CCOc1ccc(/C=N/OCC(=O)NCc2ccc3c(c2)OCO3)cc1OC	40µM	0	0	0	0	0
NC(=O)c1ccc(N2CCN(c3ccc(O)cc3)CC2)c([N+](=O)[O-])c1	?	79.4µM	31.6µM	?	25.1µM	0
COc1ccc(-n2nc(C(=O)NCC(=O)N3CCOCC3)c3ccccc3c2=O)c(OC)c1	0	0	0	0	0	-
O=[N+]([O-])c1cc2c(c3cccnc13)COCO2	-	?	-	-	25.1µM	-
CN(C)CCNc1oc(COc2ccc(-c3ccccc3)cc2)nc1C#N	45µM	0	0	?	?	0
S=C(NCCCN1CCOCC1)NCCCN1CCOCC1	8.9µM	?	7.1µM	0	0	0
CCCCN(C)CCNC(=O)CCn1nc(-c2ccc(Cl)cc2)ccc1=O	0	0	0	0	0	-
C=C1C(=O)OC(CCCCCCCC)C1C(=O)O (stereo unspecified)	-	-	0	-	-	-
Cn1nnnc1SCCNCc1ccccc1Cl	0	0	-	0	0	-
CC1CCC(NC(=O)c2nc(Cn3ccc([N+](=O)[O-])n3)no2)CC1 (stereo unspecified)	0	0	0	0	0	-
O=C(CCC1CCCC1)N1CCC(N2CCN(c3ccccc3)CC2)CC1	?	?	0	32µM	1.4µM	-
CC(=O)c1ccc(NC(=S)N2C(C)CCCC2C)cc1 (stereo unspecified)	50.1µM	-	44.7µM	0	-	0
COC(=O)c1nn(-c2ccc(C)cc2)c2nnc(Cc3ccccc3)c(=O)n12	17.8µM	0	0	0	0	0
O=C(NCc1ccc(Cl)cc1)NC1COc2ccccc2C1 (stereo unspecified)	0	0	-	0	0	-
COc1ccc(C2/C(=C(/O)c3ccc4c(c3)CC(C)O4)C(=O)C(=O)N2CCN2CCOCC2)cc1 (stereo unspecified)	45µM	0	0	0	0	0
CCc1cc2c(=O)[nH]c(-c3ccccn3)nc2s1	0	0	0	28µM	25µM	?
CC1(C)[N+]([O-])=C2C(=[N+]([O-])C1(C)C)c1ccccc1/C2=N\O	50µM	0	0	?	0	0
COc1cccc(Nc2nc(N)c([N+](=O)[O-])c(NCc3ccccc3)n2)c1	45µM	?	0	?	?	?
CC(=O)N1CCc2cc(S(=O)(=O)CCC(=O)NCCc3ccccc3)ccc21	-	0	0	0	0	-
CN(C(=O)Cc1c(C(=O)O)n(C)c2ccccc12)c1ccc(F)cc1	0	0	0	0	0	-
CC(Oc1ccccc1)C(=O)OCC(=O)NC(=O)NCc1ccco1 (stereo unspecified)	?	0	0	0	0	0
C(=N\N1CCOCC1)/c1nc(-c2ccccc2)n2ccccc12	17.8µM	0	0	?	0	0
SMILES	G9a block	HP1b chromo inh	Sfp PPTase inh	BAZ2B inh	JMJD2A Tudor	L3MBTL1 inh
O=C(NCc1ccco1)C1CCN(Cc2ccc(F)cc2)CC1	32µM	?	0	50µM	50µM	-
Cc1ccc(S(=O)(=O)/C=C/C#N)cc1	1.58µM	-	2.82µM	-	-	-
Cc1cc(=O)n(CC(=O)Nc2cc(Cl)ccc2C)c(C(C)C)n1	0	0	0	0	0	0
Cc1ccc(-n2c(=O)[nH]c3sc4c(c3c2=O)CCCC4)cc1	0	0	-	0	0	-
Cc1cccc(-n2c(SCc3cc(=O)n4ccsc4n3)nc3ccccc32)c1	5.01µM	0	0	0	?	?
O=C(NCc1ccccc1)c1ccc2nc(-c3ccco3)c(-c3ccco3)nc2c1	1.8µM	0	7.1µM	50µM	20µM	-
CO[C@@H]1COC(=O)[C@@H](CCSC)NC(=O)C/C=C\[C@@H](C)COC(=O)[C@H](C)NC(=O)C/C=C\[C@H]1C	-	-	0	-	-	-
COc1ccc(CCNC(=O)c2nc(-c3ccc(Cl)cc3)n3c2CCCCC3)c(OC)c1	13µM	0	-	18µM	18µM	-
C=CC1C(N2CCOCC2)C(C)(C)S1(=O)=O (stereo unspecified)	0	0	0	0	0[11.4 µM]	0
CCOC(=O)NC1C=CS(=O)(=O)C1 (stereo unspecified)	50µM	0	0	0	0	0
CCN(CC)c1ccc(CNc2nc3ccccc3n2CCN2CCCCC2)cc1	25.1µM	?	0	14.1µM	39.8µM	0[11.4 µM]
Clc1ccccc1CN1CCN(/N=C/C=C/c2ccco2)CC1	-	?	56µM	32µM	45µM	?
Cc1cc(C(=O)NNC(=O)c2ccc(Cl)cc2)c2ccccc2n1	0[12.7 µM]	0	-	0	0	0
CCOC(=O)/C(=N/Nc1ccc(C)cc1)S(=O)(=O)c1ccc(Cl)cc1	14.1µM	0	0	0	0	-
Cc1ccc(NC(=O)Nc2c(C)[nH]c(=O)[nH]c2=O)cc1Cl	0	0	0	0	0	-
COc1ccc(/C=C/C(=O)c2ccc(C)c([N+](=O)[O-])c2)cc1O	45µM	0	79µM	?	?	0
Cc1ccc(/C=N/n2c(COc3ccccc3)n[nH]c2=S)cc1	8.9µM	0	?	0	?	-
O=C(O)c1cccc(NS(=O)(=O)c2ccc3c(c2)C(=O)c2ccccc2C3=O)c1	-	0	0	?	0	0
O=C(Nc1nnc(C2CC2)s1)C1COc2ccccc2O1 (stereo unspecified)	0	0	0	0	0	-
CCOC(=O)Cn1c(=N)n(Cc2ccc(C(C)(C)C)cc2)c2ccccc21	0	0	-	0	0	-
Cc1ccc(S[C@@H](CCN2CC[C@H](NC(=O)OCc3ccccc3)CCC2=O)c2ccccc2)cc1	-	0	?	0	25µM	0
COc1ccc(S(=O)(=O)NC2CC2)cc1Br	-	0	0	0	0	0
